SIRT5 block = inhibitors of human sirtuin-5 desuccinylase. Purified SirT5, succinyl-peptide AMC, trypsin-coupled fluorescence. 330,000 compounds, 1.1% hits. AID 652115. inhibition, % at 15 µM; in the data active = inhibition above about 15%
CASP6 VEID inh = inhibitors of human caspase-6; AID 686996; purified caspase-6, Z-VEID-R110 cleavage fluorescence; 350,000 compounds, 0.53% hits; P55212; inhibition, % at 12.5 µM;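 active = mean inhibition across replicates at least about 35%, with every replicate also reaching that limit, limit read from the data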;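 also: 0% = median of neutral control wells and 100% = no fluorescence left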
Target sequence (P55212 24-179 limits assumed): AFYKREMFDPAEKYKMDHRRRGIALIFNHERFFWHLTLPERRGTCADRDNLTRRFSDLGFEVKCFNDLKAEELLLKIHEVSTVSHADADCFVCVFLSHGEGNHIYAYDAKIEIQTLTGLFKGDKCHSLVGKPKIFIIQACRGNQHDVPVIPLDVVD
Target sequence (P55212 194-293 limits assumed): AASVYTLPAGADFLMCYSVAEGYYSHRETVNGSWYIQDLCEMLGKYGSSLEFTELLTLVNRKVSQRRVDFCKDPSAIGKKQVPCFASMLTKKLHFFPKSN
FGF22 binding = binders of recombinant human FGF22 by thermal shift | AID 651658 | 340,000 compounds, 1.5% hits | Q9HCT0 | SYPRO orange fluorescence; percent of sucrose octasulfate shift, DMSO zero | activity (Tm shift, normalised), % at 9.99 µM;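 active = mean Tm shift, scaled 0 neutral to 100 positive control, at about 1.3% or above, every replicate too, limit read from the data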
Target sequence (Q9HCT0 whole entry, looked up): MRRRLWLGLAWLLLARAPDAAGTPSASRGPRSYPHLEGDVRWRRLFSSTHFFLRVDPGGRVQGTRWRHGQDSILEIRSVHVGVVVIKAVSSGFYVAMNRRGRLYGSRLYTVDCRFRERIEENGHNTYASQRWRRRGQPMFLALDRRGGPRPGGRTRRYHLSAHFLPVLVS
INS-1E GSIS act = primary screen for activators of insulin secretion dependent on glucose, INS-1E cells, GLuc reporter luminescence | INS-1E GLuc reporter insulin secretion, 2-3 h | activation, % at 16.6 µM | 370,000 compounds, 0.61% hits;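 active = lowest replicate activation of at least 40%, so every replicate reaches that level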;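 also: 0% = median of neutral control wells and 100% = median of IBMX positive control wells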
ERAP1 inh = ERAP1 (human) enzyme inhibition; recombinant ERAP1, Leu-AMC fluorescence, 60 min; 340,000 compounds, 0.15% hits; inhibition, % at 10.7 µM; Q9NZ08; AID 652197;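 active = mean replicate inhibition of at least 30%, or all replicates individually reaching that 30% level; inactive = mean below 30% and not every replicate reaching it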;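 also: 0% = neutral control wells and 100% = L-leucinethiol positive control wells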
Active calls of the source: *; / = no result shown. Sampled rows, rich in hits. Any-hit rate of the full collection: about 3.3%.

SMILES	SIRT5 block	CASP6 VEID inh	FGF22 binding	INS-1E GSIS act	ERAP1 inh
CCOc1ccccc1CN1CCN(Cc2ccc(C)o2)C(CCO)C1 (centres undefined)	2	-1	43*	7	-1
O=C(O)CCCNc1n[nH]c(=O)[nH]c1=O	13	-3	43*	18	5
CCCCCCCOC(=O)c1nc(Cl)c(Cl)c(N)c1Cl	0	4	0	416*	1
O=C(O)CCCCCNC(=O)/C=C/c1ccco1	-3	8	0	6	6
O=c1cc(-c2ccccc2)cc(-c2ccccc2)n1CCO	2	1	0	36	1
CCn1c2c(c(C)cc1=O)C(=O)CC(C)(C)C2	/	/	/	8	/
CO[C@H]1CN(C)C(=O)c2ccc(NC(=O)Nc3cc(Cl)cc(Cl)c3)cc2OC[C@H](C)NC[C@H]1C	-8	-1	-1	6	-6
O=C(Cn1c(COc2ccccc2)nc2ccccc21)Nc1cc(Cl)cc(Cl)c1	/	/	/	68*	/
CNC(=O)C[C@H]1CC[C@H]2[C@@H](COc3ccc(NC(=O)c4ccccc4OC)cc3C(=O)N2C)O1	2	0	0	4	-1
COCC(C)n1c(C)cc(C(=O)COC(=O)CCc2nc3ccccc3c(=O)[nH]2)c1C (centres undefined)	20*	-4	43	21	-1
C/C=C/c1ccc([C@H]2[C@@H](CNS(C)(=O)=O)N(CC3CCCC3)[C@H]2CO)cc1	4	-2	0	-28	3
CC1CC(NC(=O)c2cc3c(=O)n4ccccc4nc3n2C)CC(C)(C)C1 (centres undefined)	15*	1	0	2	2
CCCSc1ccc(-c2nn(-c3ccccc3)cc2/C=C(/C#N)C(=O)NCCCOC)cc1	/	/	/	50*	/
C[C@H]1CN([C@@H](C)CO)S(=O)(=O)c2ccc(-c3ccc(F)cc3)cc2O[C@@H]1CN(C)Cc1cccc(F)c1	/	/	/	-8	/
C[N+]1(C2CCC3CCCC2C3O)CCCCC1 (centres undefined)	-6	-9	0	-11	46*
COc1ccc(S(=O)(=O)N(C)C[C@H]2Oc3cc(C#CC4CCCC4)ccc3S(=O)(=O)N([C@@H](C)CO)C[C@@H]2C)cc1	25*	-6	/	3	1
OCCC1CN(CCCn2cccn2)CCN1Cc1ccccc1 (centres undefined)	-1	-5	43*	-5	7
O=C(Nc1ccccc1F)N1C[C@@H]2N[C@H](C1)C2c1ccc(/C=C/c2ccccc2)cc1 (some centres undefined)	27*	-1	/	1	2
O=C(c1ccc(F)cc1)N1CC(=O)N2[C@@H](CO)[C@H](c3ccc(C#CC4CCCC4)cc3)[C@@H]2C1	3	-1	/	-2	-1
COc1ccc(CCNC(=O)CN2c3cccc4cccc(c34)S2(=O)=O)cc1OC	-3	/	0	98*	10
CCOCCCNC(=O)C(c1ccc(Cl)cc1)N(Cc1cccs1)C(=O)c1ccccn1 (centres undefined)	18*	2	1	-7	-5
Cc1ccc(CNC(=O)C2CCCN(c3nc4ccccc4o3)C2)cc1 (centres undefined)	/	-5	0	10	0
CC(C)(C)OC(=O)N1CCC(NC(=O)c2[nH]cnc2C(=O)Nc2ccccc2)CC1	2	1	0	/	15
O=c1ccc2[n+]([O-])c3ccc(O)cc3oc-2c1	11	88*	/	-7	/
C=C(C)C(=O)Nc1cccc(C2=NOC3(C2)C[C@@H](C(N)=O)N(C(=O)/C(C)=C/C)C3)c1 (some centres undefined)	2	63*	0	-6	4
SMILES	SIRT5 block	CASP6 VEID inh	FGF22 binding	INS-1E GSIS act	ERAP1 inh
CN(Cc1ccccc1)C(=O)c1ccc(NC(=O)Cc2cccc(NC(=O)C3CCN(C(=O)C4CCCCC4)CC3)c2)cc1	16*	-3	1	6	0
C=CCNC(=S)N/N=C/c1ccc(-c2ccc(Cl)cc2Cl)o1	-5	2	0	56	0
Cc1ccc2nc(-c3ccc(NC(=O)COC(=O)c4ccco4)cc3)sc2c1	/	/	/	91*	/
Cc1cccc(C(C)C)c1NC(=O)COC(=O)c1cccc(S(=O)(=O)N2CCc3ccccc3C2)c1	/	/	/	121*	/
CCn1nc(CC(=O)O)c2ccccc2c1=O	-1	/	44*	-8	0
C[C@H](O)C#Cc1ccc2c(c1)O[C@@H](CN(C)C(=O)Nc1ccccc1)[C@H](C)CN([C@H](C)CO)S2(=O)=O	1	0	0	2	3
COc1cc2c(cc1OC)CN(c1ncccc1[N+](=O)[O-])CC2	-1	-1	0	50*	-2
CCOC(=O)c1c(NC=O)sc2c1CCC2	15	1	0	/	-7
COc1ccccc1N(CC(=O)NCCSCc1ccccc1Cl)S(C)(=O)=O	-6	39*	0	11	2
CCOC(=O)C1(CC2CC2)CCN(Cc2cn(C)c3ccccc23)CC1	0	1	44*	5	-5
CC1(C)NC(=O)N(CCCCOc2ccc(Cl)cc2C=O)C1=O	-2	0	43*	-13	0
COc1ccc(NC(=O)Nc2ccc3c(c2)C(=O)N([C@H](C)CO)C[C@H](C)[C@@H](CN(C)Cc2ccc(-c4ccccc4)cc2)O3)cc1	10	2	0	15	-4
Cc1ccc(O)c(/C=N/NC(=O)c2[nH]ncc2Br)c1	-1	-2	0	6	-2
C[C@H]1CN([C@@H](C)CO)S(=O)(=O)c2ccc(C#Cc3ccccc3F)cc2O[C@@H]1CN(C)C(=O)Cc1ccccc1	1	-2	0	-6	-5
Cc1cc(F)ccc1S(=O)(=O)Nc1ncnc2sccc12	23*	-2	0	-2	2
CCN(CC)C(=O)c1sc(NC(=O)C(C)C)c(C#N)c1C	-5	-4	44*	-3	-1
C[n+]1ccc(/C=C/c2cccs2)cc1	3	-20	0	-1	53*
COc1ccccc1/C=N/NC(=O)c1ccc(CN2C(=O)c3cccc4cccc2c34)cc1	-6	0	0	1	/
COc1cccc(NC(=O)C[C@@H]2CC[C@H]3[C@@H](COc4ccc(NC(=O)C5CCCC5)cc4C(=O)N3C)O2)c1	/	/	/	-3	/
COc1ccc(Nc2nc(NC(C)C)nc3ccsc23)cc1OC	/	5	0	-1	0
Cc1ccc(N2CCCC2=O)cc1S(=O)(=O)N1CCOCC1	-2	-2	0	16	-1
CCOC(=O)c1cccc(NC(=O)c2ccc3c(c2)OCO3)c1	19*	2	0	17	-2

Bioassay records (PubChem)
